High-throughput results as filed in PubChem.
This is a sample that favours compounds with a hit; in the whole collection about 3.7% have one here.
FadD28 binding – inhibitors of FadD28 bisubstrate probe binding, primary screen, biochemical, fluorescence polarization, single point; Mycobacterium tuberculosis FadD28 fatty-acid-AMP ligase; inhibition, % at 12.5 µM; 0.22% of 360,000 active; AID 588549, 2011; in the data active means inhibition above about 8.5%, passing the limit was not always enough; inconclusive means no clear call, values can overlap the other calls
GDH-TPI inh – GDH-TPI coupling enzyme inhibitors, primary screen, artefact control for M. tuberculosis FBA inhibitor project, biochemical, absorbance, full deck | GDH-TPI coupled enzyme counterscreen, NADH absorbance | inhibition, % at 4.8 µM | 1.2% of 360,000 active; in the data active means inhibition above about 30%;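 further: 0% = DMSO wells and 100% = wells lacking the enzyme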
Mtb bLac sens – beta-lactam sensitization of Mtb H37Rv, H37Rv; M. tuberculosis H37Rv growth with meropenem, percent inhibition; inhibition, % at 25 µM; 0.27% of 330,000 active; call rule not given here;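 further: growth measured after seven days incubation then overnight dye step; 0% = bacteria only wells and 100% = bacteria with antibiotic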
Mtb UGM inh – M. tuberculosis UGM enzyme inhibitors, primary screen, biochemical, fluorescence polarization, single point; AID 504406, 2011; 0.06% of 320,000 active; inhibition, % at 10 µM; UDP-galactopyranose mutase (Mycobacterium tuberculosis (strain ATCC 25618 / H37Rv)), …; purified UGM, fluorescence polarization probe displacement; in the data active means inhibition above about 10%, passing the limit was not always enough; inconclusive means no clear call, values can overlap the other calls
Rv3671c protease – Rv3671c serine protease inhibitors, primary screen, biochemical, fluorescence polarization, M. tuberculosis H37Rv; P9WHR9; inhibition, % at 5.96 µM; 0.048% of 320,000 active; AID 2606, 2010; in the data active means inhibition above about 38%;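 further: extracellular domain of Rv3671c used as enzyme; 0% = enzyme with DMSO and 100% = no enzyme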
Target sequence (P9WHR9 whole entry, looked up, the tested form may be a part): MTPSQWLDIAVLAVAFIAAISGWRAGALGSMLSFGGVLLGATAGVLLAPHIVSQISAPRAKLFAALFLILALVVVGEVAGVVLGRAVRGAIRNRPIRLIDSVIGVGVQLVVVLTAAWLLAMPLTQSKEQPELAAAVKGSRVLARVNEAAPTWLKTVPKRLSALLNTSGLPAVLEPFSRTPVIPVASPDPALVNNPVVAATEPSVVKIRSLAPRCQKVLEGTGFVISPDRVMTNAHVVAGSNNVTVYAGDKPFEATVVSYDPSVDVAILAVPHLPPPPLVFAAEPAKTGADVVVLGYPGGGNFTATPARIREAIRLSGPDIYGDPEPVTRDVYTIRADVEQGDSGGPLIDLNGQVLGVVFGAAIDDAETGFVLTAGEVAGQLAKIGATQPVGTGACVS
Mtb FBA inh – Mtb FBA enzyme inhibitors, primary screen, biochemical, fluorescence, strain H37Rv. inhibition, % at 1 µM. 2.3% of 360,000 active. purified M. tuberculosis FBA, fluorescence read-out; in the data active means inhibition above about 27%;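 further: 0% = vehicle and 100% = reference inhibitor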
* marks the source's active call; other numbers are inactive results; ? = inconclusive; · = not tested or not shown; + = active, no number.

SMILES	FadD28 binding	GDH-TPI inh	Mtb bLac sens	Mtb UGM inh	Rv3671c protease	Mtb FBA inh
COc1ccccc1-c1coc2c(CN3CCN(C)CC3)c(O)ccc2c1=O	-2	22	-3	-1	0	132*
COc1cccc(Cn2c3ccc(NC(=O)CCc4ccc(F)cc4)cc3c(=O)n2C)c1	-4	4	·	·	·	151*
O=[N+]([O-])c1ccc(C=NNC(=S)NN=Cc2ccc([N+](=O)[O-])cc2)cc1	-1	31*	·	·	·	-1
Nc1nn(-c2ccccc2)c(N)c1N=Nc1ccccc1	1	34*	-1	1	-3	-1
COc1ccccc1CNC(=O)CCN1C(=O)c2ccccc2C1=O	-3	2	0	2	3	117*
CNc1nc(-c2ccccc2)cc(C)c1S(C)(=O)=O	-4	6	-6	-4	-4	+
COc1ccc(-c2cc(-c3ccc(O)cc3)nc(N)c2C#N)cc1	-5	4	70	0	-20	49*
COc1ccc(-c2cc(C(=O)NCCCN3CCOCC3)c3ccccc3n2)cc1OC	0	17	-11	·	-5	8
O=c1c(-c2ccccc2)c(O)c2c(n1-c1ccccc1)CCCC2	-2	-4	14	8	14	3
COc1ccc(-c2cc(-c3ccco3)[nH]c(=O)c2C#N)cc1	2	22	-4	0	9	123*
CCc1cccc2c(C(=O)COC(=O)c3cnc(C)cn3)c[nH]c12	13*	19	1	0	3	3
Cc1ccc(NC(=O)C2(C)CCN2C(=O)Cc2ccc(C(C)C)cc2)cc1 (configuration not stated)	-9	1	·	·	·	3
CSc1ccc(C=NNc2ccc(S(=O)(=O)Nc3ccccc3C(=O)O)cc2[N+](=O)[O-])cc1	5	-5	45	-2	9	-5
CCOC(=O)c1nc2sc(C)c(C)c2c(=O)[nH]1	-3	14	0	-1	2	126*
CC1CCN(C(=O)c2ccc(CNS(=O)(=O)c3ccc(C(C)(C)C)cc3)cc2)CC1	-1	-1	6	3	1	2
N#Cc1c(-c2ccc(F)cc2)cc(-c2cccnc2)nc1N	1	-17	?	-2	-2	24
CC1CCN(S(=O)(=O)N2CCC(C(=O)NCCc3ccccc3)CC2)CC1	-3	-5	-7	3	-2	-9
O=C(O)C1=CC[C@@H](c2ccc(Cl)cc2)N(S(=O)(=O)c2ccc(Cl)cc2)[C@H]1c1ccc(Br)cc1	-19	-13	3	·	-17	2
Cc1cccc(C)c1NC(=O)C(c1ccccc1)N1CCN(c2ccc(F)cc2)CC1 (configuration not stated)	-3	·	·	·	·	-6
COc1ccccc1NC(=O)CCNC(=O)C1CCN(S(=O)(=O)c2ccccc2)CC1	-3	3	·	·	·	-3
COc1ccc(-c2cc(C)no2)cc1S(=O)(=O)NCc1ccc(OC(C)C)cc1	-1	6	5	-1	-9	3
CN1/C(=C\C(=O)COC(=O)CN2C(=O)C3CC=CCC3C2=O)C(C)(C)c2ccccc21 (configuration not stated)	-2	37*	3	3	-26	8
C=CCNC(=O)c1ccc(C(=O)c2ccccc2)cc1	-1	-10	-1	0	-5	1
Cc1cc(C)c(S(=O)(=O)c2ccccc2C)c(Cl)n1	-5	4	3	-1	-2	0
O=C(c1cc2c(s1)-c1ccccc1OC2)N1CCC2(CC1)OCCO2	-3	40*	-3	2	-7	+
SMILES	FadD28 binding	GDH-TPI inh	Mtb bLac sens	Mtb UGM inh	Rv3671c protease	Mtb FBA inh
COc1ccc(N=Nc2nc3ccc(Br)cc3n2C)cc1	0	4	99	66*	8	21
COc1ccc(CCn2c(=N)c(C(=O)NCC3CCCO3)cc3c(=O)n4ccccc4nc32)cc1OC (configuration not stated)	0	12	-3	-2	-2	-4
Cc1cccc(S(=O)(=O)Nc2ccc(-c3nc4ccc(C)cc4s3)cc2)c1	-3	24	-3	4	-5	+
COCCNC(=O)C1(C)CCCN(C(=O)c2cc(F)ccc2C)C1 (configuration not stated)	-5	-2	·	·	·	-2
COc1ccc(-c2oc3ccc(N4CCOCC4)cc3c2C#CC2(O)CCCCC2)cc1	-1	29	38	-1	1	68*
O=[N+]([O-])c1cccc(-c2cc(-c3cc(Br)ccc3O)[nH]n2)c1	-12	8	12	1	-9	-2
CN(C(=O)c1cccc(NC(=O)Cc2ccc(NC(=O)C3CCCN(C(=O)CCc4ccccc4)C3)cc2)c1)C1CCCCC1 (configuration not stated)	-4	3	·	·	·	0
COc1ccc(C=NNC(=O)CCCC(=O)NN=Cc2ccc(OC)c(OC)c2)cc1OC	-3	17	·	·	·	-4
CCCCN1C(=O)C(CC(=O)NCc2cccs2)CC(C(=O)N(CC)CC)=C1C (configuration not stated)	-3	6	·	·	·	0
CCOc1ccc(/C=N/NC(=O)c2ccc(Cn3cc([N+](=O)[O-])cn3)o2)cc1	-2	42*	-3	-3	-2	-5
CCNC(=O)C1(C)CCCN(Cc2ccc(-n3ccnc3)cc2)C1 (configuration not stated)	1	-5	·	·	·	2
CSc1ccc(/C=N/NC(=O)c2ccc3nc[nH]c3c2)cc1	-1	48*	·	·	·	2
Cc1c(N2C(=O)/C(=C/c3ccccc3)SC2=S)c(=O)n(-c2ccccc2)n1C	0	38*	2	1	-13	0
COc1ccc(-c2cc(C(=O)N3CCCC3)c3ccccc3n2)cc1	0	14	1	0	4	148*
Cc1nc(N2CCN(C)CC2)c2sc(=S)n(-c3ccccc3)c2n1	-3	38*	-4	1	-2	2
CCCCc1cc(=O)oc2c3c(cc(OCC(=O)N4CCC[C@H]4C(=O)O)c12)OC(C)(C)CC3	1	27	2	-4	4	+
COC(=O)C1=C(C)NC(=O)/C1=C\c1cc(C)n(-c2c(C)cccc2C)c1C	-3	12	·	1	-6	-3
COc1ccc(-c2csc(Nc3ccc(S(=O)(=O)Nc4cc(OC)nc(OC)n4)cc3)n2)cc1	12*	19	0	-2	15	-2
C=CCN(c1ccccc1)S(=O)(=O)c1cccc(C(=O)Oc2ccc3c(C)cc(=O)oc3c2)c1	-3	-4	69	0	-1	+
CCCc1nc2sc(C(=O)OCC)c(N)c2c2c1COC(C)(C)C2	-1	17	71	2	1	8
